PTHR1 ag: PTHR1 (human) receptor agonism; Q03431; Potency, µM (titrated, usually from 115 µM), for inactives: at the highest dose activation, actives largely listed as activators; AID 743266; actives 0.075% (n = 410,000); HEK293 GP2 PTHR1 cells, GloSensor cAMP luminescence, 1 h; note: potency is the fitted concentration of half-maximal effect; nearly all actives have a fitted effect of over 55% in size
Target sequence (Q03431 whole entry, looked up): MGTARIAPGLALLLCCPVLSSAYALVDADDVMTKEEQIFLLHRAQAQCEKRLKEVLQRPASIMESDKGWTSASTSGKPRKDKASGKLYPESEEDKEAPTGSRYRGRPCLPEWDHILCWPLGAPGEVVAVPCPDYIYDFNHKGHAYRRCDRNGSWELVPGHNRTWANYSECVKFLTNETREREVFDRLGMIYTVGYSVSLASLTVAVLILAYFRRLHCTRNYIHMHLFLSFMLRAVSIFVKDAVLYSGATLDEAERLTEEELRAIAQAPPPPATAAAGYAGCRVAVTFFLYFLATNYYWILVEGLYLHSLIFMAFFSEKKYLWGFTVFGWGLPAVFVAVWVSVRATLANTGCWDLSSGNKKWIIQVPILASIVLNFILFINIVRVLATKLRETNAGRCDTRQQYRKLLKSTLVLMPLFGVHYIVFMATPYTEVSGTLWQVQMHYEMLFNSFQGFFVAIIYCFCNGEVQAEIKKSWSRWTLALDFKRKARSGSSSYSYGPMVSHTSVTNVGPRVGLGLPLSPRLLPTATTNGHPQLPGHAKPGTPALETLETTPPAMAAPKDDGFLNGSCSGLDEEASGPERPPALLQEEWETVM
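HEK-293-derived GP2 cells expressing PTHR1 and a GloSensor cAMP reporter, 3,000/well, plated overnight, given luciferin plus IBMX (each 0.5 mM as added) for 1 h at 37 °C, then compound for 1 h at 37 °C. Luminescence was read after 15 min at room temperature.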
TDP43 rescue: inhibitors of TDP-43 toxicity in yeast | actives 1.8% (n = 410,000) | Potency, µM (series often up to 46.1 µM), for inactives: top-dose growth rescue (activation), usual class: activators | AID 652104 | TDP-43 expressing yeast growth rescue, BacTiter-Glo, 24 h; note: potency is the fitted concentration of half-maximal effect; % of control where 0% means no effect; nearly all actives have a fitted effect of over 50% in size
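Galactose-induced TDP-43 yeast, OD600=0.02, compound pinned; 24 hr, 30 deg C; BacTiter-Glo luminescence for growth. Inhibitors of TDP-43 toxicity read as activators.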
aSyn rescue: inhibitors of alpha-synuclein toxicity in yeast; Yeast expressing alpha-synuclein, growth rescue, BacTiter-Glo, 24 h; AID 652106; actives 0.14% (n = 370,000); Potency, µM (titrated, usually from 46.1 µM), for inactives: at the top dose growth rescue (activation), most hits filed as activators; note: potency is the fitted concentration of half-maximal effect; % of control where 0% means no effect; nearly all actives have a fitted effect of over 65% in size
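Galactose-induced alpha-syn yeast (OD600=0.02, raffinose-pregrown) + pinned cpd, 24 hr, 30 deg C; growth by BacTiter-Glo luminescence. Growth restoration scores as activation.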
Abeta yeast res: A-beta toxicity reversal in yeast; yeast expressing A-beta42, growth rescue, OD600, 48 h; response scale: 0% DMSO, 100% iron-clioquinol control; Potency, µM (titrated, usually from 46.1 µM), most hits filed as activators; actives 0.063% (n = 410,000); AID 1347071; note: potency is the fitted concentration of half-maximal effect; nearly all actives have a fitted effect of over 55% in size
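Yeast A-beta toxicity model in growth medium with pinned compounds, 48 h at 30 C; growth read as absorbance at 600 nm. Normalized to FeCl3/clioquinol equimolar mix (positive) and DMSO (negative).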
FUS suppressor: rescues growth of FUS-expressing yeast | actives 0.24% (n = 390,000) | AID 1347120 | Potency, µM (highest dose often 76.6 µM), actives largely listed as activators | S. cerevisiae FUS-expressing, growth rescue, OD600, 24 h;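 note: potency is the fitted concentration of half-maximal effect; plate controls were DMSO vehicle for no effect and reference control for full effect; nearly all actives have a fitted effect of over 55% in size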
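Yeast FUS proteinopathy model; galactose-induced FUS (2%), starting OD 0.005. Cpds in dilution series, 24hr, 30C, 99% humidity. Abs 600 nm growth. Pos ctrl CP55940 (top 92uM final); neg ctrl DMSO.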
LDHA block: LDHA (human) enzyme inhibition; purified LDHA, NADH/diaphorase-resazurin fluorescence; stronger effect = lower value; P00338; actives 0.15% (n = 480,000); activity change, % (values are at about 110 or 230 µM); in the data active = activity change below about -30%; inconclusive = mostly about -25% to -30%;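 note: plate controls were DMSO wells for no effect and wells without enzyme for full effect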
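Remaining NADH was detected by diaphorase (0.133 mg/mL) converting 37 µM resazurin to fluorescent resorufin, read at 0 and 20 minutes. The preceding 5-minute room-temperature reaction used 2 nM LDHA, 0.2 mM sodium pyruvate and 0.06 mM NADH at pH 7.4.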
Starred values were filed as active, the others as inactive; ! = not active in a repeat; [ ] = remark or other dose. Sampled rows, rich in hits. Any-hit rate of the full collection: about 1.9%. Unless noted, calls come from the whole dose curve; as a rule, active = well fitted curve in the direction sought with a large enough effect; inconclusive = small, poorly fitted or top-dose-only effect, or another doubt; inactive = no such curve, though single readings can be large; an effect the other way counts as inactive or inconclusive.

Results for Cc1c(C(c2ccc(Br)cc2)c2c(O)c3ccccc3oc2=O)c(=O)n(-c2ccccc2)n1C (stereo not drawn) ?
PTHR1 ag: inactive; TDP43 rescue: 14.1µM*!; aSyn rescue: -3.8%; Abeta yeast res: inactive; FUS suppressor: inconclusive; LDHA block: 0.6

How did COc1ccc2c3c1OC1C(O)C=CC4C(C2)[N+](C)(C)CCC341 (stereo not drawn) do in these assays?
PTHR1 ag: inactive; TDP43 rescue: 10.4%; aSyn rescue: 7.3%; Abeta yeast res: inactive; FUS suppressor: inactive; LDHA block: -72.2*

Results for CN1CCC2(CC1)N1CC3(C)CN2CC(C)(C1)C3=O ?
LDHA block: 4.0

Results for O=C1NC(=O)N(c2ccccc2)C(=O)/C1=C\c1ccccc1[N+](=O)[O-] ?
PTHR1 ag: 18.3%; TDP43 rescue: -20.5%; aSyn rescue: -9.7%; Abeta yeast res: inactive; FUS suppressor: inactive; LDHA block: -34.8*

Results for CCc1ccc(NC(=O)CN2C(=O)CN=C(c3ccc(OC)cc3)c3c2sc2c3CCC2)cc1 ?
LDHA block: 2.1

What do the screens show for `NCC(=O)c1ccc(Cl)c(Cl)c1`?
LDHA block: -31.3*

What do the screens show for `c1ccc(C(c2ccccc2)c2cccnc2)cc1`?
PTHR1 ag: -20.7%; TDP43 rescue: -3.5%; aSyn rescue: inconclusive; Abeta yeast res: inactive; FUS suppressor: inconclusive; LDHA block: -0.6

What do the screens show for `O=[N+]([O-])c1cccc(NP(=O)(Oc2ccccc2)Oc2ccccc2)c1`?
PTHR1 ag: inactive; TDP43 rescue: 22.4µM*; aSyn rescue: inconclusive; Abeta yeast res: inactive; FUS suppressor: inactive; LDHA block: -5.3

What do the screens show for `C=C1C(O)(c2ccccc2)C2CC[N+]1(C)CC2` (stereo not drawn)?
PTHR1 ag: -4.6%[57.5 µM]; TDP43 rescue: -7.5%; aSyn rescue: 1.0%; Abeta yeast res: inactive; FUS suppressor: inactive; LDHA block: -37.5*

Results for O=C(O)CC1(CNC(=O)Cn2ccc3c(Cl)cccc32)CCCCC1 ?
LDHA block: 0.8

Results for Cc1cc(C(=O)OCC(=O)Nc2ccccc2Br)c(C)n1C(C)C ?
LDHA block: 5.8

Results for Nc1cccc(N=Cc2c(O)n(Cc3ccc(F)cc3)c(=O)[nH]c2=O)c1 ?
PTHR1 ag: -17.8%[57.5 µM]; TDP43 rescue: 7.5%; aSyn rescue: -1.3%; Abeta yeast res: inactive; FUS suppressor: 11.2µM*; LDHA block: 14.8

How did C=C(CO)CC1CC(O)[C@]2(C)OC3CC4OC5C[C@]6(C)O[C@]7(C)CCC8OC9C[C@]%10(C)OC%11C(C)=CC(=O)OC%11CC%10OC9C[C@@H](C)C8OC7CC6O[C@]5(C)C/C=C\C4OC3CC2O1 (stereo partly drawn) do in these assays?
PTHR1 ag: inactive; TDP43 rescue: 9.3%; aSyn rescue: 9.7%; Abeta yeast res: inactive; FUS suppressor: inactive; LDHA block: -1.8

What do the screens show for `C=CCOC(Cn1ccnc1)c1ccc(Cl)cc1Cl` (stereo not drawn)?
PTHR1 ag: inactive; TDP43 rescue: 11.2µM*; aSyn rescue: inconclusive; Abeta yeast res: inactive; FUS suppressor: inactive; LDHA block: -8.8

What do the screens show for `COc1cc(Cn2c(=O)oc3ccc(C)cc32)ccc1OC(C)C`?
PTHR1 ag: -3.2%[57.5 µM]; TDP43 rescue: 35.5µM*; aSyn rescue: -6.2%; Abeta yeast res: inactive; FUS suppressor: inactive; LDHA block: -0.3

What do the screens show for `CC(C)(Oc1ccc(Cl)cc1)C(=O)OCC(=O)N1CCN(c2ccccc2)CC1`?
PTHR1 ag: -34.5%; TDP43 rescue: 14.1µM*; aSyn rescue: 12.7%; Abeta yeast res: inactive; FUS suppressor: inactive; LDHA block: -2.2

How did Cc1cccc(NP(=O)(Oc2ccccc2F)Oc2ccccc2F)c1 do in these assays?
PTHR1 ag: -2.7%; TDP43 rescue: inconclusive; aSyn rescue: inconclusive; Abeta yeast res: inactive; LDHA block: 1.3

What do the screens show for `O=S(=O)(c1ccc(F)c(F)c1F)N1CCN(c2ncnc3sccc23)CC1`?
PTHR1 ag: -46.7%; TDP43 rescue: 18.5%; aSyn rescue: -1.6%; Abeta yeast res: inactive; LDHA block: -7.8

Results for CC(C)OC(=O)c1c(N)n(CC2CCCO2)c2nc3ccccc3nc12 (stereo not drawn) ?
PTHR1 ag: inactive; TDP43 rescue: -10.3%; aSyn rescue: -1.4%; Abeta yeast res: inactive; FUS suppressor: inactive; LDHA block: 4.2

Results for Cc1cc(C(=O)C(C)(C)NO)ccc1Cl ?
LDHA block: -5.7

What do the screens show for `CC(OC(=O)c1cn(C)c2ccccc12)C(=O)NC(N)=O` (stereo not drawn)?
LDHA block: -4.7

Results for COc1ccccc1C(=O)Nc1nnc(-c2ccc(Cl)cc2)o1 ?
PTHR1 ag: inactive; TDP43 rescue: 12.6µM*; aSyn rescue: 4.8%; Abeta yeast res: inactive; FUS suppressor: inactive; LDHA block: 1.0

How did Cc1cc(N(C)C)ccc1N=Nc1ccc(N)cc1 do in these assays?
PTHR1 ag: -95.1%; TDP43 rescue: 12.6µM*; aSyn rescue: -16.3%; Abeta yeast res: inactive; FUS suppressor: inactive; LDHA block: 10.9

What do the screens show for `COc1ccc2nc(N3CCN(C(=O)CS(=O)(=O)c4ccc(C)cc4)CC3)sc2c1`?
PTHR1 ag: -89.4%; TDP43 rescue: 12.6µM*; Abeta yeast res: inactive; FUS suppressor: inactive; LDHA block: -7.3

Results for C=C1N2CCC(CC2)C1(O)c1ccc(C)cc1 (stereo not drawn) ?
PTHR1 ag: inactive; TDP43 rescue: 0.0%; aSyn rescue: 2.0%; Abeta yeast res: inactive; FUS suppressor: inactive; LDHA block: -4.2

What do the screens show for `COC(=O)C1=C(c2ccc(OC)c(OC)c2)C[C@@H]2CC[C@H]1N2C(=O)N1CCC(C)CC1`?
PTHR1 ag: inactive; TDP43 rescue: 9.1%; aSyn rescue: 0.5%; Abeta yeast res: inactive; FUS suppressor: inactive; LDHA block: -5.2

How did COc1ccc(Oc2c(C)oc3cc(OCC(=O)N4CCN(C)CC4)ccc3c2=O)cc1 do in these assays?
LDHA block: -9.3

How did C[n+]1cc(P(=S)(c2ccccc2)c2ccccc2)n2ccccc21 do in these assays?
LDHA block: -14.8

Results for COc1ccccc1C=C1C(=O)NC(=S)NC1=O ?
PTHR1 ag: -45.2%; TDP43 rescue: -3.1%; aSyn rescue: -4.0%; Abeta yeast res: inactive; FUS suppressor: inactive; LDHA block: -56.7*

Screening results as filed in PubChem.
